The results in this text go back to PubChem BioAssay (EPA / NIEHS).

The source made the active and inactive calls. The calls were made as follows: active = hit-call score of the fitted dose curve at least 0.9, where 1 is the maximum; inactive = score below 0.9.

By AC50 is commonly meant the concentration at which the activity in the assay is half-maximal.

The nature of the assay: CCTE_Shafer_MEA_acute_network_burst_percentage: CCTE's Neural Acute Assay for Percentage of Network Bursts, Shafer Lab (AID 2284022).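 Also: curves fitted for loss so actives lower network burst percentage.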 The protocol:
CCTE_Shafer_MEA_acute assay is conducted using Axion Biosystems 48 well microelectrode array (MEA) plates and Maestro recording system. Each well of the MEA plate contains a grid of 16 microelectrodes embedded in the culture surface. Electrically active cells, such as neurons, can be cultured over the electrodes, and electrical activity in these cells can be recorded extracellularly. The spontaneous firing of neurons is captured from each electrode on a microsecond timescale providing both temporally and spatially precise data. […] The CCTE_Shafer_MEA_acute assay uses primary cultures of rat cortical neurons. As these cultures mature over time, neural networks develop functional activity and form cohesive networks in which electrical activity can be highly coordinated. Baseline 40-minute recordings are made on days post-plating 13 or 15, followed by a secondary 40-minute recording after chemical exposure.CCTE_Shafer_MEA_acute_network_burst_percentage is a component of the CCTE_Shafer_MEA_acute assay. It measures the percent of spikes (action potential firings) in network bursts (temporally-clustered groups of spikes across multiple electrodes) as the number of spikes occuring in network bursts divided by the total number of spikes during a recording in a microelectrode array (MEA) using Axion Biosystems Maestro 768 channel amplifier with the AxIS adaptive spike detector. The recordings before and after chemical treatment are used to calculate a percent change in the network burst percentage in each well.Data from the assay component CCTE_Shafer_MEA_acute_network_burst_percentage was analyzed into 1 assay endpoint. This assay endpoint, CCTE_Shafer_MEA_acute_network_burst_percentage, was analyzed in the negative analysis fitting direction relative to DMSO as the negative control and baseline of activity. Using a type of functional reporter, gain or loss-of-signal activity can be used to understand electrical activity.
Spontaneous activity in the cortical cultures was recorded using an Axion Biosystems Maestro 768 channel amplifier and Axion Integrated Studios (AxIS) v1.8 (or later) software. The amplifier recorded from all channels simultaneously (gain = 1200 x; sampling rate = 12.5 kHz/channel): raw signals were filtered with a Butterworth band-pass filter (300-5000 Hz), which filters out slower local field potentials leaving only fast potentials, i.e., "spikes", arising from extracellular currents associated with action potentials (Pine 2006; Wheeler and Nam 2011). On-line spike detection of filtered signals was conducted with the AxIS adaptive spike detector, using a threshold of 8x the root mean squared (rms) noise on each channel. Any electrodes with rms noise levels greater than 5 uV were grounded (e.g., no data were recorded). Once grounded, an electrode was grounded for the duration of the experiment. All recordings were conducted at 37 C. Wells were deemed usable if on the day of the exposure >/= 10 electrodes were active (defined as >/= 5 spikes/min). On DIV 13 or 15, a minimum of three wells from one cortical culture preparation were treated with each compound (0.03-40 uM). Prior to recording baseline activity, each mwMEA plate was placed in the Maestro at 37 C and allowed to sit for 20 min while firing rates stabilized. Baseline activity (40 min) was recorded before the addition of each compound. An additional 40 min of spontaneous activity was recorded in the presence of each compound. Changes in network parameters relative to baseline were assessed following compound treatment.
On to `CCOC(=O)c1ccccc1C(=C1C=C(Br)C(=O)C(Br)=C1)c1cc(Br)c(O)c(Br)c1`, for which the result was inactive.

With `CCCCC(CC)COCC1CO1` (stereo unspecified), the molecule was classed as inactive.

In the case of `C=C[Si](OC(C)=O)(OC(C)=O)OC(C)=O`, the call was inactive.

For the molecule `Nc1ncn([C@@H]2O[C@H](CO)[C@@H](O)[C@H]2O)c(=O)n1`, the AC50 is 8.38 µM (active).

In the case of `O=C1CCCN1CCO`, the molecule was classed as inactive.

For the molecule `CN1C(=O)N(C)C(O)C1O` (stereo unspecified), the outcome was inactive.

`CCCCC(CC)COC(=O)c1ccccc1O` (stereo unspecified): the result was inactive.

In the case of `CO[Si](OC)(OC)c1ccccc1`, the call was inactive.

On to `CCO[Si](C)(OCC)OCC`, for which the outcome was inactive.

`O=C(c1ccc(O)cc1)c1ccc(O)cc1O`: the molecule was called inactive.

As to `Nc1ccc(N)c(Cl)c1`, the outcome was inactive.
